Measured values from the supplement of paper PMC6607015.
Structures can show the parent of a compound that is named as a salt.

How the values were obtained:
Conditions in all cases: compound concentration in added solution (µM; 5 µl added to 20 µl cells): 10; 18 h
A431 [1] = assay: LBPA endosome anti-LBPA integrated intensity (sum per cell), Z-score; higher = more LBPA staining
Procedure, shortened: (§1)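 HeLa MZ or A431 cells were plated at 3,500 per well in 20 µl over 5 µl of 10 µM compound solution in duplicate 384-well imaging plates and fixed in 4% PFA after 18 h. Staining used the 6C4 anti-LBPA antibody, filipin, propidium iodide and CellTracker green, with four 20× images captured per well. MetaXpress segmentation measured integrated LBPA or filipin intensity per cell, across the whole cell or inside LBPA endosomes, and AcuityXpress normalised these into Z-scores.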

HeLa MZ [2] = assay: as above
Procedure, shortened: as §1

A431 [3] = assay: whole-cell filipin (free cholesterol) integrated intensity, Z-score; higher = more cholesterol staining
Procedure, shortened: as §1

HeLa MZ [4] = assay: as above
Procedure, shortened: as §1

A431 [5] = assay: filipin (cholesterol) integrated intensity within LBPA endosomes, Z-score; higher = more cholesterol in LBPA endosomes
Procedure, shortened: as §1

HeLa MZ [6] = assay: as above
Procedure, shortened: as §1

SMILES | LBPA endosome anti-LBPA integrated intensity (z-score) (A431 [1]) | LBPA endosome anti-LBPA integrated intensity (z-score) (HeLa MZ [2]) | whole-cell filipin (z-score) (A431 [3]) | whole-cell filipin (z-score) (HeLa MZ [4]) | filipin (z-score) (A431 [5]) | filipin (z-score) (HeLa MZ [6])
COc1ccc2c(c1)N(C[C@H](C)CN(C)C)c1ccccc1S2 [Methotrimeprazine maleat salt] | 2.94 | 1.48 | 1.03 | -0.207 | 1.82 | 1.55
C[C@]12CCC(=O)C=C1CC[C@@H]1[C@@H]2[C@@H](O)C[C@@]2(C)[C@H]1CC[C@]2(O)C(=O)CO [Hydrocortisone base] | -0.41 | -0.249 | -0.675 | -0.6 | -0.327 | -0.44
Nc1ccc(S(=O)(=O)Nc2ccccn2)cc1 [Sulfapyridine] | -0.468 | -0.131 | -0.33 | -0.348 | -0.499 | -0.602
O=C1CN(/N=C/c2ccc(-c3ccc([N+](=O)[O-])cc3)o2)C(=O)N1 [Dantrolene sodium salt] | -0.554 | -0.147 | -1.1 | -0.944 | -0.655 | -0.686
CC[N+](C)(CC)CCC[n+]1c(-c2ccccc2)c2cc(N)ccc2c2ccc(N)cc21 [Propidium iodide] | -0.615 | -1.77 | -0.548 | -0.836 | -0.56 | -0.527
NC(=O)c1cccnc1 [Nicotinamide] | -0.398 | -0.64 | -0.512 | -0.013 | -0.419 | -0.499
O=C(O)CCc1nc(-c2ccccc2)c(-c2ccccc2)o1 [Oxaprozin] | -0.435 | -0.524 | -0.0363 | 0.42 | -0.35 | -0.246
CN1CCN(CCCN2c3ccccc3Sc3ccc(C(F)(F)F)cc32)CC1 [Trifluoperazine dihydrochloride] | 1.83 | -0.0806 | -0.826 | 0.153 | 2.06 | 3.01
N=C(NCCCCCCNC(=N)NC(=N)Nc1ccc(Cl)cc1)NC(=N)Nc1ccc(Cl)cc1 [Chlorhexidine] | -0.526 | -0.794 | -1.08 | -1.91 | -0.271 | -0.107
O=C(CCCCC(=O)Nc1c(I)cc(I)c(C(=O)O)c1I)Nc1c(I)cc(I)c(C(=O)O)c1I [Iodipamide] | -0.326 | -0.366 | -0.456 | -0.377 | -0.385 | -0.472
CSc1ccc2c(c1)C(N1CCN(C)CC1)Cc1ccccc1S2 (stereo not drawn) [Methiothepin maleate] | 3.25 | 1.9 | 0.963 | 0.218 | 3 | 2.66
CCC(=O)O[C@]1(C(=O)CCl)[C@@H](C)C[C@H]2[C@@H]3CCC4=CC(=O)C=C[C@]4(C)[C@@]3(F)[C@@H](O)C[C@@]21C [Clobetasol propionate] | -0.343 | -0.845 | 0.00699 | -0.332 | -0.266 | -0.465
Cc1ncc(C[n+]2csc(CCO)c2C)c(N)n1 [Thiamine hydrochloride] | -0.398 | -0.0332 | 0.0289 | -0.0399 | -0.382 | -0.539
CCN1C(=O)NC(c2ccccc2)C1=O (stereo not drawn) [Ethotoin] | -0.277 | -0.178 | -0.136 | -0.484 | -0.353 | -0.513
O=C1O[C@H]([C@@H](O)CO)C(O)=C1O [Ascorbic acid] | -0.608 | -0.991 | -0.369 | 0.278 | -0.529 | -0.527
c1ccc2c(c1)CCCc1cc(NCCN3CCOCC3)nnc1-2 | -0.68 | -0.691 | -0.665 | -0.162 | -0.491 | -0.0973
NC[C@@H]1O[C@H](O[C@H]2[C@@H](O)[C@H](O[C@@H]3[C@@H](O)[C@H](N)C[C@H](N)[C@H]3O[C@H]3O[C@H](CO)[C@@H](O)[C@H](O)[C@H]3N)O[C@@H]2CO)[C@H](N)[C@@H](O)[C@@H]1O [Paromomycin sulfate] | -0.396 | -0.465 | -0.35 | -0.208 | -0.425 | -0.447
CCCCOC(=O)c1ccc(N)cc1 [Butamben] | -0.33 | 0.449 | -0.437 | -0.221 | -0.356 | -0.552
Clc1ccc(Cn2c(CN3CCCC3)nc3ccccc32)cc1 [Clemizole hydrochloride] | 0.145 | 0.955 | 0.228 | -0.285 | 0.0324 | -0.147
C#C[C@]1(O)CC[C@H]2[C@@H]3CCc4cc(OC)ccc4[C@H]3CC[C@@]21C [Ethynylestradiol 3-methyl ether] | -0.376 | 0.717 | -0.391 | 0.0701 | -0.42 | -0.16
CCCN(CCC)S(=O)(=O)c1ccc(C(=O)O)cc1 [Probenecid] | -0.546 | -0.569 | -0.756 | -0.679 | -0.526 | -0.61
CC(C(O)c1ccc(O)cc1)N1CCC(Cc2ccccc2)CC1 (stereo not drawn) [Ifenprodil tartrate] | 0.387 | -0.296 | 0.502 | 0.445 | 0.406 | 0.378
COc1c(O[C@@H]2O[C@H](CO)[C@@H](O)[C@H](O)[C@H]2O)cc2c(c1OC)-c1ccc(SC)c(=O)cc1[C@@H](NC(C)=O)CC2 [Thiocolchicoside] | -0.551 | -0.233 | -0.589 | -0.789 | -0.477 | -0.471
